Screening results (PubChem BioAssay)
Rtt109 HAT inh = inhibitors of C. albicans Rtt109/Vps75 HAT, primary screen, biochemical, ThioGlo CoA-SH fluorescence, plate reader. actives 0.16% (n = 330,000). inhibition, % at 34.9 µM. purified Rtt109/Vps75, 4 h. Histone acetyltransferase RTT109 (Candida albicans (strain SC5314 / ATCC MYA-2876)), …;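 active = inhibition of at least 50% in every replicate; inconclusive = best replicate reaches 50% inhibition but some replicates fall short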
PDI inh = inhibitors of human PDI, primary screen, biochemical, turbidity, single point, plate reader | inhibition, % at 10 µM | PDI insulin aggregation turbidity, A650, 90 min | actives 0.052% (n = 350,000) | Protein disulfide-isomerase (Homo sapiens), P07237 | AID 588391, 2011;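 active = mean inhibition across replicates of 30% or more, whatever share of single replicates reach that level; inconclusive = mean inhibition below 30% while every single replicate reaches 30%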
Target sequence (P07237 whole entry, looked up): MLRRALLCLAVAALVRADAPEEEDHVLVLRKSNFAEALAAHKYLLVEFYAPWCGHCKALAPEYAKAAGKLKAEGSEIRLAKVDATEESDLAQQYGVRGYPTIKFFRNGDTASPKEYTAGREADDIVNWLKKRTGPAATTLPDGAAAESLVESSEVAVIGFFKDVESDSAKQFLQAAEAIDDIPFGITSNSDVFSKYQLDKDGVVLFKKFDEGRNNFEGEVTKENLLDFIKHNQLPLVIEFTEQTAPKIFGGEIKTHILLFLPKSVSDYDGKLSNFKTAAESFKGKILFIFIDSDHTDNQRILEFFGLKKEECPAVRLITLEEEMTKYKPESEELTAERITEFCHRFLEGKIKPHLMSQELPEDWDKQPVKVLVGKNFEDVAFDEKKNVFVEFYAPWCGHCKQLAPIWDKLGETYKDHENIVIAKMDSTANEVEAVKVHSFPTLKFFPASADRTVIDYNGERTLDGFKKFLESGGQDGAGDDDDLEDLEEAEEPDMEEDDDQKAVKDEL
ERp5 inh = inhibitors of ERp5-driven insulin aggregation, primary screen, biochemical, turbidity, absorbance 650 nm, single point; Protein disulfide-isomerase A6 (Homo sapiens), Q15084; 90 min; inhibition, % at 9.99 µM; actives 0.05% (n = 350,000);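 active = mean replicate inhibition above about 25%, with every replicate also reaching it, limit read from the data, passing the limit was not always enough; inconclusive = only one of those two criteria met; inactive = neither criterion met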
PvdQ acylase = P. aeruginosa PvdQ acylase inhibitors, primary screen, biochemical, fluorescence, plate reader and imaging, single point | purified PvdQ acylase | PvdQ acylase [Pseudomonas aeruginosa LESB58] | actives 0.063% (n = 340,000) | inhibition, % at 10 µM | AID 488965, 2010; in the data active = inhibition above about 30%, passing the limit was not always enough; inconclusive = no clear call, values can overlap the other calls;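 also: 0% = vehicle neutral wells and 100% = reference inhibitor wells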
Efflux pump mplx = inhibitors of Candida efflux pumps in yeast, primary screen, S. cerevisiae, Nile Red, multiplex; S. cerevisiae Candida pump triplex; inhibition, % at 10 µM; actives 0.44% (n = 330,000);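 active = plate passing quality check with inhibition over a set limit, or well fluorescence over plate mean plus 4 SD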;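 also: Nile Red retained in pooled yeast measured as flow cytometry median fluorescence; 0% = buffer negative control and 100% = Enniatin B positive control; higher means more Nile Red kept so more efflux inhibition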
* hit, by the source's call; ? = inconclusive; · = not tested or not shown; + = active, no number; ! = a repeat was not active. Only some compounds are listed: those with a hit (about 0.54% of all), similar ones and a draw of the others.

SMILES	Rtt109 HAT inh	PDI inh	ERp5 inh	PvdQ acylase	Efflux pump mplx
CCOC(=O)c1ccc(N2Cc3ccccc3C2)cc1O	-4	0	9	63*	1
Cc1ccc(N(C(C)C(=O)Nc2ccccc2C(=O)N2CCOCC2)S(C)(=O)=O)cc1C (stereo not given)	-3	8	·	-5	0
CCC1Nc2ncnc(N3CCN(c4ccccc4)CC3)c2N(Cc2ccc(C)cc2)C1=O (stereo not given)	7	29	1	2	0
O=C(COC(=O)Cc1ccccc1[N+](=O)[O-])Nc1nnc(-c2ccccc2)o1	56*	-2	-2	6	0
O=C1Cc2ccccc2Sc2c(OCCN3CCCCC3)cccc21	55*	13	·	7	0
CC(=NO)C1CCC2C3CCC4=CC(=NO)CCC4(C)C3C(=O)CC12C (stereo not given)	-15	37*	-4	-13	·
CCOc1ccc(S(=O)(=O)NCCC(=O)Nc2cccc(C(=O)OC)c2)cc1	54*	-4	-2	3	0
CCCN(C)C[C@@H]1Oc2cc(-c3ccc(F)cc3)ccc2S(=O)(=O)N([C@@H](C)CO)C[C@@H]1C	·	·	32*	·	·
C[C@H](CO)N1C[C@H](C)[C@H](CN(C)Cc2cccc(F)c2)Oc2ncc(Br)cc2C1=O	·	1	82*!	·	·
CC=Cc1ccc2n(c1=O)C[C@H]1[C@H](CO)[C@@H](C(=O)N(C)C)N(CCC)[C@@H]21 (mixture of isomers)	·	·	1	·	·
Cc1cccc(NC(=O)CSc2cn[nH]n2)c1	-3	-5	0	-23	0
O=C1C(Cl)=C(N2CCOCC2)C(=O)N1c1ccccc1Cl	162*	4	2	-1	0
O=C(CCC(=O)OCC(=O)c1ccc([N+](=O)[O-])cc1)Nc1ccccc1Cl	75*	-8	·	-12	0
CCC(=O)N1CCC2(CC1)Oc1ccc(F)cc1C(=O)C21CC(c2ccc(Cl)cc2)=NO1 (stereo not given)	-1	-2	-3	-13	0
O=C(NCc1ccc(F)cc1)c1noc2c1CCCCC2	10	-12	3	-13	·
O=C(NC[C@H]1CC[C@H]2[C@H](CN2Cc2cccc(Cl)c2)O1)C1CCOCC1	·	·	-3	·	·
Cc1ccccc1N1C(S)=C(C#N)C(=O)NC1c1cccs1 (stereo not given)	+	-2	·	-7	0
COc1cccc(C#Cc2ccc3c(c2)[C@H]2[C@H](CCN2C(=O)c2ccc4c(c2)OCO4)[C@H](CO)N3)c1	·	·	3	·	·
Cc1cccn2cc(CCNS(=O)(=O)c3cccs3)nc12	55*	0	-13	5	0
Cc1ccc(S(=O)(=O)Nc2ccc3c(c2)CC(=O)N([C@H](C)CO)C[C@@H](C)[C@@H](CN(C)Cc2ccc(C(=O)Nc4ccccc4N)cc2)O3)cc1	·	·	-5	·	·
O=[N+]([O-])c1ccc(Sc2cccc[n+]2[O-])c2nonc12	123*	13	0	-2	·
CN1/C(=C/c2cccc[n+]2C)Sc2ccccc21	3	10	3	-3	0
C[C@@H]1CN([C@H](C)CO)C(=O)c2cc(Br)cnc2O[C@@H]1CN(C)Cc1cccc(F)c1	·	·	7	·	·
CC(c1ccccc1)n1c(N2CCNCC2)nc2c1c(=O)[nH]c(=O)n2C (stereo not given)	65*	4	-4	0	0
CC(=O)Nc1nnc(CCS(=O)(=O)c2ccc(C)c(C)c2)s1	59*	0	1	4	0
SMILES	Rtt109 HAT inh	PDI inh	ERp5 inh	PvdQ acylase	Efflux pump mplx
COC(=O)c1noc(-c2ccc(OC)cc2)n1	-10	21	·	71*	1
COc1ccc(/C=C/C(=O)c2ccoc2)cc1	10	5	4	40*	0
COc1ccc2c3c([nH]c2c1)[C@H](CO)N(C(=O)C1CCOCC1)CC31CCN(Cc2nccs2)CC1	·	·	84*	·	·
C[C@@H]1CN([C@H](C)CO)C(=O)Cc2cc(NC(=O)C3CC3)ccc2O[C@H]1CN(C)C	·	·	-2	·	·
S=C(Nc1ccccc1Cl)N1CCCCCC1	5	0	4	-10	0
CCN(CC)C(=S)SSC(=S)N(CC)CC	150*	-3	-4	-6	0
Cc1sc(NC(=O)CCl)c(C(=O)c2ccccc2)c1C	4	72*	·	6	0
O=C(O)c1cc2nccc(-c3ccco3)n2n1	-89	5	4	39*	0
COc1cc(-c2ccc3oc(-c4ccsc4)c(C#CC4(O)CCCCC4)c3c2)cc(OC)c1OC	-2	-2	3	-24	·
CN(C(=O)CCn1c(=S)oc2ccccc21)c1ccc(F)cc1	·	-7	4	36*	0
CN1C(=O)S/C(=C\c2ccc(-n3cncn3)cc2)C1=O	13	-4	0	48*	0
Cc1cc(C(C)(C)CC(C)(C)C)ccc1OCCOCC[N+](C)(C)Cc1ccccc1	56*	23	7	-4	1
COc1ccc(C(CCN(Cc2ccc(OC)c(OC)c2)C(C)=O)c2ccccc2)cc1 (stereo not given)	3	14	-6	-8	0
Cc1ccc(C(=O)N2CCC3(CC2)Oc2ccc(F)cc2C(=O)C32CC(c3ccccc3)=NO2)s1 (stereo not given)	-2	-1	-4	-7	3
CNC[C@H]1Oc2c(NC(=O)Nc3ccc(C(F)(F)F)cc3)cccc2C(=O)N([C@@H](C)CO)C[C@H]1C	·	·	6	·	·
O=C(Nc1ccc(O)c(-c2nc3ccccc3s2)c1)c1cccs1	1	-2	-1	-3	0
COCC(=O)N1C[C@@H](C)[C@@H](OC)CN(C)C(=O)c2cc(NS(C)(=O)=O)ccc2OC[C@H]1C	·	·	2	·	·
CS(=O)(=O)NCCSCc1ccco1	53*	11	-4	3	0
Cc1cc(N2C(=O)C=CC2=O)c([N+](=O)[O-])cc1C	116*	-2	·	-17	1
Cc1ccn2cc(CCNS(=O)(=O)c3ccc(F)c(C(F)(F)F)c3)nc2c1	-7	·	8	-7	0
CCOC(=O)c1c(CNCCN(CC)CC)n(C)c2cc(Br)c(OC)cc12	65*	0	·	4	0
c1ccc(COc2ccc(Oc3nc(N4CCCCC4)nc(N4CCOCC4)n3)nn2)cc1	·	-3	·	-8	0
